High-throughput results from PubChem.
MEP2 TOR yeast = modulators of MEP2-GFP levels in yeast, primary screen, S. cerevisiae, multiplex flow cytometry, MLPCN library; S. cerevisiae MEP2-GFP strain, 3 h; 100% = DMSO control level; GFP response vs DMSO, % at 10 µM; actives 0.51% (n = 330,000);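 active = GFP response versus DMSO above a set limit, roughly screen mean plus 3 SD, cut at about 180% in these data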;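 also: median GFP fluorescence of the barcode-gated MEP2-GFP cells per well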
Efflux pump mplx = inhibitors of Candida efflux pumps in yeast, primary screen, S. cerevisiae, Nile Red, multiplex | inhibition, % at 10 µM | AID 485275, 2010 | S. cerevisiae Candida pump triplex | actives 0.44% (n = 330,000);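 active = plate passing quality check with inhibition over a set limit, or well fluorescence over plate mean plus 4 SD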;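 also: Nile Red retained in pooled yeast measured as flow cytometry median fluorescence; higher means more Nile Red kept so more efflux inhibition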
AGP1 TOR yeast = modulators of AGP1-GFP expression in yeast TOR pathway, primary screen, cell-based, multiplex flow cytometry, S. cerevisiae, MLPCN library | 3 h; GFP as percent of DMSO wells | GFP response vs DMSO, % at 10 µM | actives 0.02% (n = 320,000) | AID 2066, 2009;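 active = GFP response relative to DMSO above a set limit, near screen average plus 3 SD, cut at about 150% in these data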;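 also: median GFP channel fluorescence of the gated AGP1 strain per well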
LAP4-GFP MLPCN = modulators of LAP4-GFP expression in yeast, primary screen, S. cerevisiae, multiplex flow cytometry, MLPCN library. 3 h; median GFP as percent of DMSO wells. GFP response vs DMSO, % at 10 µM. actives 0.34% (n = 320,000). AID 2023, 2009;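 active = GFP response vs DMSO above a set limit, about the screen mean plus 3 SD, cut at about 150% in these data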
CIT2 TOR yeast = modulators of CIT2-GFP expression in yeast, primary screen, S. cerevisiae, GFP fusion, multiplex flow cytometry, MLPCN library | AID 2029, 2009 | actives 0.065% (n = 320,000) | GFP response vs DMSO, % at 10 µM | S. cerevisiae CIT2-GFP strain, 3 h; 100 means same as DMSO wells;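 active = GFP response relative to DMSO above a set limit, near the screen mean plus 3 SD, cut at about 150% in these data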;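 also: ratio of well median GFP fluorescence to mean of DMSO wells on the plate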
RPL19A TOR yeast = RPL19A-GFP expression modulators in yeast, primary screen, cell-based, S. cerevisiae, multiplex flow cytometry, MLPCN | actives 0.3% (n = 330,000) | S. cerevisiae RPL19A-GFP strain, 3 h; stronger effect = lower value | percent response vs DMSO, % at 10 µM;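 active = percent response vs DMSO below 50%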;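 also: median channel GFP fluorescence of the barcoded RPL19A-GFP strain; lower means less RPL19A-GFP as with rapamycin TOR inhibition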
Cmpd fluor yeast = counter-screen for efflux pump inhibitors: compound fluorescence; S. cerevisiae AD/pABC3, flow cytometry; actives 4% (n = 1,700); shares compounds with Efflux pump mplx; fluorescence ratio to DMSO, % at 10 µM;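 active = fluorescence ratio to DMSO above its plate's cutoff, the plate mean ratio plus 5 SD, cut at about 210% in these data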;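 also: unstained yeast with no Nile Red so the signal is compound autofluorescence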
Mdr1 pump inh = inhibitors of Candida albicans Mdr1 efflux, confirmation, flow cytometry, singleplex, Cherry Pick1 set; AID 588518, 2011; inhibition, % at 10 µM; shares compounds with Efflux pump mplx; actives 1% (n = 1,700); S. cerevisiae AD/CaMDR1, Nile Red efflux; in the data active = inhibition above about 26%;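 also: higher means more Nile Red retained so more efflux inhibition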
CaCdr2 efflux inh = inhibitors of Candida albicans Cdr2 efflux pump, confirmation, S. cerevisiae AD/CaCDR2, flow cytometry, cherry pick 1, singleplex; Nile Red retention; actives 4% (n = 1,700); shares compounds with Efflux pump mplx; Nile Red retention ratio vs DMSO, % at 10 µM; AID 588520, 2011; in the data active = Nile Red retention ratio vs DMSO above about 190%;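 also: higher ratio means more blocking of Cdr2 efflux of the dye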
Cdr1 pump inh = inhibitors of Candida albicans Cdr1 efflux pump, confirmation, S. cerevisiae AD/CaCDR1, flow cytometry, cherry pick 1, singleplex; AID 588522, 2011; actives 1% (n = 1,700); inhibition, % at 10 µM; Nile Red efflux; shares compounds with Efflux pump mplx;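 active = inhibition above the screen-wide mean plus twice its standard deviation, cut at about 32% in these data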
Numbers stand for hits; i = inactive; nt = no result given; + = active, no number. Only some compounds are listed: those with a hit (about 1.3% of all), similar ones and a draw of the others.

SMILES	MEP2 TOR yeast	Efflux pump mplx	AGP1 TOR yeast	LAP4-GFP MLPCN	CIT2 TOR yeast	RPL19A TOR yeast	Cmpd fluor yeast	Mdr1 pump inh	CaCdr2 efflux inh	Cdr1 pump inh
COc1ccc(/C=N/NC(=O)c2nc(Cl)c(Cl)c(N)c2Cl)cc1COc1ccc(F)cc1F	i	1.0	i	i	i	i	i	i	i	i
CCCCCC1C/C(=N\O)C=C(C)C1C(=O)OC (stereo not given)	i	1.5	i	i	i	i	i	i	i	i
NNc1nnnc2c1sc1nc(N3CCOCC3)c3c(c12)CCCC3	i	i	i	i	i	i	nt	nt	nt	nt
CSc1ccc(NC(=O)N2CCC(C(=O)c3ccc(F)cc3)CC2)cc1	i	i	i	i	i	i	nt	nt	nt	nt
Cc1ccc(-c2nc(SCC(=O)Nc3cc(S(=O)(=O)N4CCCCC4)ccc3Cl)n[nH]2)cc1	i	i	i	i	i	i	nt	nt	nt	nt
Cc1nc(C(=O)Nc2cc(Cl)ccc2Cl)nn1-c1cc(OC(C)C)c(Cl)cc1Cl	i	i	i	i	i	i	nt	nt	nt	nt
COc1ccc2c(c1)C(=O)N1[C@H]3c4cc(Cl)ccc4OC[C@@H]3[C@H](c3ccccc3)[C@]1(C)C(=O)N2	i	i	i	i	i	i	i	i	i	i
CC(=O)c1cccc(NC(=O)CC2CCCC2)c1	i	i	i	i	i	i	nt	nt	nt	nt
Cc1cc(C)c2c(N)c(C(=O)NN3CC(=O)N(c4ccccc4F)CC3=O)sc2n1	i	0.8	i	i	i	i	i	i	i	i
CCOC(=O)N1CCN(C(=O)COc2cccc3c2CCN(Cc2ccccc2F)C3=O)CC1	i	2.7	i	i	i	i	i	i	i	i
O=C(Cc1ccc([N+](=O)[O-])cc1)Nc1ccc2c(c1)OCO2	i	i	i	i	i	i	nt	nt	nt	nt
O=C(O)c1cccc2c1C(=O)c1cccc3snc-2c13	i	i	i	i	i	i	nt	nt	nt	nt
CN(C)c1ccc(/C=C/C=C2/SC(=S)N(c3ccccc3)C2=O)cc1	i	2.4	i	i	i	i	+	i	547	i
C/C(=N\NC(=O)c1cccc(Cl)c1)C1C(=O)c2ccccc2C1=O	i	12.7	i	i	i	i	i	i	i	i
COc1ccccc1-c1cc(C(F)(F)F)n2ncc(C(=O)N3CCc4ccccc4C3)c2n1	i	i	i	i	nt	i	nt	nt	nt	nt
CCn1cc(C(=O)NN)c(=O)c2cc(F)c(N3CCOCC3)cc21	i	i	i	i	i	i	nt	nt	nt	nt
O=C(COC(=O)c1c[nH]c2ccccc12)Nc1cccc(F)c1	i	i	i	i	i	i	nt	nt	nt	nt
Nc1c([N+](=O)[O-])cc(-c2cnc[nH]2)cc1[N+](=O)[O-]	i	i	i	i	i	i	nt	nt	nt	nt
CCn1c(=O)c(C(=O)Nc2ccccc2)c(O)c2ccccc21	i	i	i	i	i	i	nt	nt	nt	nt
CCOC(=O)c1ccccc1NS(=O)(=O)c1ccccc1F	i	5.9	i	i	i	i	i	i	i	i
Clc1ccccc1CSc1nncn1NC/C=C/c1ccccc1	i	7.6	i	i	i	i	i	i	i	i
Cc1nc(C/C(=N\N)c2ccc(O)cc2O)cs1	i	i	i	i	i	i	nt	nt	nt	nt
Cc1ccsc1/C=N\NC(=O)c1n[nH]c2c1CCC2	i	11	i	i	i	i	i	i	i	i
CN(Cc1ccccc1)C(=O)COC(=O)CNS(=O)(=O)c1ccc2ccccc2c1	i	75	i	i	i	i	i	i	i	i
COC(=O)[C@H](C)NC(=O)Nc1cccc(Br)c1	i	i	i	i	i	i	nt	nt	nt	nt
SMILES	MEP2 TOR yeast	Efflux pump mplx	AGP1 TOR yeast	LAP4-GFP MLPCN	CIT2 TOR yeast	RPL19A TOR yeast	Cmpd fluor yeast	Mdr1 pump inh	CaCdr2 efflux inh	Cdr1 pump inh
O=C(O)c1ccccc1NS(=O)(=O)c1cccc2nsnc12	i	0.7	i	i	i	i	i	i	i	i
COC(=O)c1c(NC(=O)c2nn(C)cc2Cl)sc2c1CCCC2	i	i	i	i	i	i	nt	nt	nt	nt
COc1cc(NC(=O)CCc2nnc3ccc(NCc4ccco4)nn23)cc(OC)c1	i	i	i	i	i	i	nt	nt	nt	nt
COc1ccc(C(=O)/C=C/c2ccc(O)cc2)c(O)c1C/C=C(\C)CCC=C(C)C	i	1.3	i	i	i	i	i	i	i	i
COc1ccccc1C1c2ccc3ccccc3c2Oc2ncn(CCN(C)C)c(=N)c21 (stereo not given)	i	i	i	i	i	i	nt	nt	nt	nt
CCOC(=O)C1CCCN(C(=O)c2cc(S(=O)(=O)N3CCCCC3)ccc2Cl)C1 (stereo not given)	i	i	i	i	i	i	nt	nt	nt	nt
CCCCN=C(NNc1ccc(Br)cc1)C(=O)OCC	i	17	i	i	i	i	i	i	i	i
CC(C)N(CC(=O)Nc1ccc(Cl)cc1C(F)(F)F)C(=O)CCl	i	i	i	i	i	i	nt	nt	nt	nt
O=C(CN1CCN(C(=O)N2CCOCC2)CC1)Nc1ccc(Br)cc1	i	17	i	i	i	i	i	i	i	i
CCn1ncc(Br)c1C(=O)Nc1cccc(C(C)=O)c1	i	i	i	i	i	i	nt	nt	nt	nt
Cc1ccc(Cn2nnc3c(=O)[nH]c(C4CCN(S(=O)(=O)c5ccccc5F)CC4)nc32)cc1	i	i	i	i	i	i	i	i	i	i
